Assay outcomes: PubChem, National Center for Advancing Translational Sciences (NCATS)
NPC1 prom act = activates the NPC1 promoter. Potency, µM (doses to about 9.22 µM), for inactives: at the highest dose activation, hits mostly activators. hit rate 2.4% among 320,000. Huh7 NPC1 promoter luciferase reporter, 24 h; also: % of control where 0% means no effect; nearly all actives have a fitted effect of over 60% in size
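Quantitative HTS used a cell-based reporter: Huh7 cells stably bearing the NPC1 promoter upstream of luciferase were treated with compounds for 24 h, and promoter activation was read as luminescence.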
ELG1 genotoxic = inducers of genotoxicity in HEK293T ELG1-luciferase cells; HEK293T ELG1-luciferase reporter, luminescence, 16 h; Potency, µM (highest dose often 46 µM), inactives show top-dose activity change, positive = activation, hits mostly activators; hit rate 1.3% among 330,000; AID 504466; also: % of control where 0% means no effect; nearly all actives have a fitted effect of over 60% in size
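Genotoxic stress is detected as increased luminescence from luciferase-tagged ELG1 in HEK293T cells, measured with ONE-Glo after a 16 hr treatment at 37 °C.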
SMN2 splice up = increases expression of the SMN2 splice variant. HEK293 SMN2-luciferase splicing reporter, luminescence, 30-36 h. Potency, µM (series often up to 46.1 µM), without a hit: top-dose activity change, positive = activation, usual class: activators. hit rate 2.8% among 210,000; also: % of control where 0% means no effect; nearly all actives have a fitted effect of over 55% in size
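HEK293 cells carry an SMN2 minigene-luciferase reporter in which exon 7 inclusion puts luciferase in frame. Cells were seeded at 2000 cells/well, attached for 10-12 hours, then exposed to compounds for 30-36 hours at 37C before ONE-Glo luminescence.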
Rab9 prom act = activates the Rab9 promoter; hit rate 2.8% among 320,000; AID 485297; Potency, µM (doses to about 9.22 µM), without a hit: at the highest dose activation, negative = inhibition, actives largely listed as activators; Huh7 Rab9 promoter-luciferase reporter, luminescence, 24 h; also: % of control where 0% means no effect; nearly all actives have a fitted effect of over 60% in size
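Promoter activation is measured as luciferase luminescence in Huh7 cells stably transfected with a Rab9 promoter–luciferase construct, following 24 h compound exposure at 37 °C and 10 min reagent incubation at ambient temperature.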
FLuc counter = firefly luciferase modulation, counter-screen for miR-21 project; purified FLuc, Km substrates, luminescence inhibition; Potency, µM (doses to about 57.5 µM), for the others: top-dose activity change, negative = inhibition, usual class: inhibitors; hit rate 6.9% among 360,000; AID 588342;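 also: plate controls were vehicle for no effect and reference inhibitor for full effect; nearly all actives have a fitted effect of over 55% in size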
Target sequence (P08659 whole entry, looked up): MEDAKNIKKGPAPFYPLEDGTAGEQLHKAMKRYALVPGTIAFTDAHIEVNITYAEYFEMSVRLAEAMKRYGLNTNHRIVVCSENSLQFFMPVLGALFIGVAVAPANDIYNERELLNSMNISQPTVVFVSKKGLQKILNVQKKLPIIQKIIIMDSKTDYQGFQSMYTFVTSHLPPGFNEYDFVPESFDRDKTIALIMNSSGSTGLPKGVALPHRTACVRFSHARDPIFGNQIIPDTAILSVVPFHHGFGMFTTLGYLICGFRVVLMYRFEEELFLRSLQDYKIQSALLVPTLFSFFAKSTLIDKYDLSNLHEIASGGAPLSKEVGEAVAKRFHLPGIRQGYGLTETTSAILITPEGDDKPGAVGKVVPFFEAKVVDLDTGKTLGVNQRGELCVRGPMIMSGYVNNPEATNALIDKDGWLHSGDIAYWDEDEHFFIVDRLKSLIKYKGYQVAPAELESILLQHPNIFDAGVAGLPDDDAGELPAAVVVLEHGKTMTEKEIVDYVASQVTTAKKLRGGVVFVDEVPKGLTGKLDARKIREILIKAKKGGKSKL
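Biochemical qHTS of compounds, final roughly 60 µM downward over six points, against 10 nM purified firefly luciferase using Km concentrations of substrates (10 uM D-luciferin, 10 uM ATP) in Tris acetate pH 7.5 buffer; luminescence output.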
An asterisk follows results filed as active; ! = not active in a repeat; [ ] = another dose, or the depositor's remark. Most compounds without a hit are left out; they make up all but 7.4% or so of the library. Calls follow the shape of the dose curve; as a rule, active = well fitted curve in the direction sought with a large enough effect; inconclusive = small, poorly fitted or top-dose-only effect, or another doubt; inactive = no such curve, though single readings can be large; an effect the other way counts as inactive or inconclusive. Potency is read from the fitted curve at half-maximal effect.

Results for Cc1ccccc1NC(=O)CSc1nnc(-c2ccccn2)o1 ?
NPC1 prom act: 29.2%; ELG1 genotoxic: 7.8%; Rab9 prom act: inconclusive; FLuc counter: -4.2%

Results for O=C(NCc1ccco1)C1CCN(C(=O)N2CCOc3ccccc32)CC1 ?
FLuc counter: 3.8%

Results for COC(=O)c1ccc(C(NC(=O)OCc2ccccc2)/C(C)=C/[C@@H](C)C(=O)Nc2ccc(OC)cc2)cc1 (stereo partly drawn) ?
SMN2 splice up: -4.3%

What do the screens show for `Cc1ccc(NC(=O)C2OCCc3ccccc32)cc1C` (stereo not drawn)?
NPC1 prom act: 23.6%; ELG1 genotoxic: inconclusive; Rab9 prom act: inconclusive; FLuc counter: 15.1µM*

Results for COCC(C)n1c(C)cc(C(=O)CSc2nnc(Nc3ccccc3F)s2)c1C (stereo not drawn) ?
NPC1 prom act: -4.1%; ELG1 genotoxic: -11.4%; SMN2 splice up: -25.1%; Rab9 prom act: 7.3%; FLuc counter: 16.9µM*

What do the screens show for `Cc1cc(OCc2cc(C(=O)N(C)C3CCOC3)no2)cc(C)c1Cl` (stereo not drawn)?
NPC1 prom act: 3.16µM*; ELG1 genotoxic: inconclusive; Rab9 prom act: 1.78µM*; FLuc counter: 6.01µM*

Results for COc1ccc(NC(=O)Nc2nnc(-c3ccco3)s2)cc1 ?
NPC1 prom act: 0.891µM*; ELG1 genotoxic: inconclusive; Rab9 prom act: 1.26µM*; FLuc counter: inconclusive

Results for CN(CC(=O)NCc1ccc(Cl)cc1)S(=O)(=O)c1ccc2c(c1)c(=O)n(C)c(=O)n2C ?
SMN2 splice up: 23.8%; FLuc counter: 3.1%

How did Cc1cc(C)nc(SCc2csc(-c3ccccc3)n2)n1 do in these assays?
NPC1 prom act: 2.51µM*; ELG1 genotoxic: 4.61µM*; SMN2 splice up: 5.01µM*; Rab9 prom act: 1.41µM*; FLuc counter: 3.38µM*

What do the screens show for `NC(=O)c1sc2nc(-c3ccco3)ccc2c1N`?
NPC1 prom act: inconclusive; ELG1 genotoxic: inconclusive; SMN2 splice up: inconclusive; Rab9 prom act: inconclusive; FLuc counter: 10.7µM*

Results for O=C(NCCc1ccccc1)Nc1ccc2c(c1)OCO2 ?
NPC1 prom act: 2.51µM*; ELG1 genotoxic: inconclusive; SMN2 splice up: 14.1µM*; Rab9 prom act: 1.41µM*; FLuc counter: 10.7µM*

What do the screens show for `CCCC(NC(=O)CCc1c(C)c2cc3c4c(oc3c(C)c2oc1=O)CCCC4)C(=O)O` (stereo not drawn)?
NPC1 prom act: 1.0%; ELG1 genotoxic: 0.5%; Rab9 prom act: 2.2%; FLuc counter: inconclusive

Results for Fc1cccc(Cl)c1CNc1ccc(N2CCCC2)cc1 ?
NPC1 prom act: 14.3%; ELG1 genotoxic: 5.8%; SMN2 splice up: -11.9%; Rab9 prom act: 17.3%; FLuc counter: 9.53µM*

Results for CCCC(=O)Nc1ccc(C2C(=O)c3ccccc3C2=O)cc1 ?
NPC1 prom act: 1.58µM*; ELG1 genotoxic: 19.7%; Rab9 prom act: 3.55µM*; FLuc counter: 1.07µM*

How did COCCNC(=O)CCn1c(=O)c2cc(OC)c(OC)cc2n(CC(=O)Nc2ccc(Cl)cc2F)c1=O do in these assays?
SMN2 splice up: -3.5%; FLuc counter: -3.9%

What do the screens show for `CC(=O)N1CCCN(C(=O)c2cc(COc3c(F)cccc3F)on2)CC1`?
NPC1 prom act: 0.2%; ELG1 genotoxic: -1.9%; Rab9 prom act: 13.4%; FLuc counter: 3.2%

What do the screens show for `O=C(Nc1nnc(-c2ccc(Cl)cc2)o1)C1CCCCC1`?
NPC1 prom act: 21.9%; ELG1 genotoxic: 3.2%; Rab9 prom act: 25.2%; FLuc counter: -18.2%

How did COc1ccc(/C=N/Nc2cn[nH]c(=O)c2Cl)cc1 do in these assays?
NPC1 prom act: 18.2%; ELG1 genotoxic: 20.6µM*; SMN2 splice up: inconclusive; Rab9 prom act: 23.8%; FLuc counter: inconclusive

How did CCOC(=O)CCCN do in these assays?
SMN2 splice up: -8.5%[9.22 µM]

Results for C/C=C\C=C/C(=O)Nc1cccc(C2=NOC3(C2)C[C@@H](C(N)=O)N(C(=O)c2ccc(Cl)cc2)C3)c1 (stereo partly drawn) ?
NPC1 prom act: 2.6%; ELG1 genotoxic: 3.3%; Rab9 prom act: 9.1%; FLuc counter: 15.1µM*

How did O=C(Nc1cccc(Cl)c1)c1cc(-c2ccccc2)on1 do in these assays?
FLuc counter: 1.51µM*

Results for Cc1ccc(C(=O)c2cn(Cc3ccccc3)c3nc(C)ccc3c2=O)cc1 ?
SMN2 splice up: 0.5%; FLuc counter: -2.8%

Results for CS(=O)(=O)c1cccc(-c2csc(N3CCC(C(N)=O)CC3)n2)c1 ?
NPC1 prom act: 2.51µM*!; ELG1 genotoxic: 9.7%; Rab9 prom act: inconclusive; FLuc counter: 0.1%

How did COc1ccc(NC(=O)c2ccc(NC(=O)c3ccncc3)cc2)cc1 do in these assays?
NPC1 prom act: 0.5%; ELG1 genotoxic: 10.3µM*; Rab9 prom act: -6.7%; FLuc counter: 0.9%

What do the screens show for `Cc1nc2ccccc2n1CCc1nc2c3ccccc3nc(SCc3ccc(F)cc3)n2n1`?
FLuc counter: -2.4%

What do the screens show for `Oc1ccc(N=Nc2cccc(Cl)c2)cc1C=Nc1ccc(N2CCOCC2)cc1`?
NPC1 prom act: 12.6%; ELG1 genotoxic: 7.3%; SMN2 splice up: -66.7%; Rab9 prom act: -0.1%; FLuc counter: -17.3%

Results for Oc1c(Cl)cc(Cl)cc1C=Nc1ccc2c(c1)OCCO2 ?
NPC1 prom act: -0.1%; ELG1 genotoxic: 14.8%; Rab9 prom act: -6.9%; FLuc counter: 26.9µM*

What do the screens show for `Cc1ccc(NC(=O)O/N=C/c2ccc(Br)cc2)cc1`?
NPC1 prom act: 0.8%; ELG1 genotoxic: 3.4%; Rab9 prom act: -0.1%; FLuc counter: inconclusive

What do the screens show for `CCOCCCNC(=O)c1ccc(Cn2c(=O)c3cccn3c3cccnc32)cc1`?
FLuc counter: 4.9%

Results for CN(C)C=Nc1ccc2nn(-c3ccccc3)nc2c1 ?
NPC1 prom act: 2.82µM*; ELG1 genotoxic: inconclusive; SMN2 splice up: 5.01µM*; Rab9 prom act: 1µM*; FLuc counter: 5.36µM*

How did O=C(Nc1ccc(OC(F)(F)F)cc1)c1noc2c1CCCC2 do in these assays?
SMN2 splice up: 8.91µM*; FLuc counter: inconclusive

What do the screens show for `CCCOc1ccc(C(=O)NCC2OCCc3ccccc32)cc1` (stereo not drawn)?
SMN2 splice up: -9.7%; FLuc counter: inconclusive

What do the screens show for `O=C(O)c1ccccc1C(=O)Nc1cccc([N+](=O)[O-])c1`?
NPC1 prom act: -1.4%; ELG1 genotoxic: 3.4%; Rab9 prom act: -2.5%; FLuc counter: 2.2%

What do the screens show for `O=C(O)c1ccc(-c2nnc(-c3ccc([N+](=O)[O-])cc3)o2)cc1`?
NPC1 prom act: -0.5%; ELG1 genotoxic: -0.6%; Rab9 prom act: 4.5%; FLuc counter: -7.7%

What do the screens show for `Cc1cccc(-n2ncc3c(N4CCC5(CC4)OCCO5)ncnc32)c1`?
NPC1 prom act: 2.82µM*; ELG1 genotoxic: inconclusive; Rab9 prom act: 2.51µM*; FLuc counter: 6.75µM*

Results for CC(=O)Nc1ccc2oc(C)nc2c1 ?
NPC1 prom act: 0.4%; ELG1 genotoxic: -1.2%; Rab9 prom act: 1.5%; FLuc counter: -1.9%

How did CCn1c(Cc2ccccc2)nnc1SCC(=O)Nc1nnc(-c2ccccc2)s1 do in these assays?
NPC1 prom act: 0.2%; ELG1 genotoxic: 15.9%; SMN2 splice up: 0.112µM*; Rab9 prom act: -2.8%; FLuc counter: inconclusive
